Only some compounds are listed: those with a hit (about 3.6% of all), similar ones and a draw of the others.
Rango dissoc inh – inhibition of RanGTP-driven Rango-importin beta dissociation; O95149+P62826; 340,000 tested, 0.071% active; Biochemical FRET Rango-importin beta, RanGTP-induced dissociation; Potency, µM (titrated, usually from 46.1 µM), inactives show at the highest dose activity change, negative = inhibition; calls by dose curve; further: potency means the concentration at half of the fitted maximal effect; % of control where 0% means no effect; nearly all actives have a fitted effect of over 45% in size
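Compounds preincubate 5 min with complex of recombinant Rango and importin beta in PBS with 1 mM DTT. Ran (0.6 uM) loaded with 2 mM GTP plus 0.2 uM RCC1 starts dissociation; FRET is recorded 45 min later.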
Rango-impB inh – Rango-importin beta binding inhibition; Q14974; Rango CFP/YFP FRET sensor + importin beta, 45 min; Potency, µM (top dose mostly 92.2 µM), for inactives: at the top dose inhibition of complex formation; 340,000 tested, 0.031% active; AID 540263; calls by dose curve;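 further: potency means the concentration at half of the fitted maximal effect; 0% = DMSO wells and 100% = buffer wells lacking importin beta; nearly all actives have a fitted effect of over 15% in size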
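FRET biosensor (snurportin 1 IBB flanked by EYFP and cerulean), 50 nM, with compound 5 min, then 0.125 microM importin beta in PBS, 1 mM DTT, 0.02% Tween-20, 0.1% BSA. CFP/YFP ratio read after 45 min at room temperature; pre-read flags interference.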
KAT2A inh – inhibitors of human GCN5L2 histone acetyltransferase; Q92830; GCN5L2 HAT assay, ThioGlo1 CoA-SH fluorescence; Potency, µM (titrated, usually from 58.9 µM), inactives show at the top dose activity change, negative = inhibition, actives largely listed as inhibitors; 390,000 tested, 0.21% active; AID 504327; further: potency means the concentration at half of the fitted maximal effect; on the % scale 0 is the no-effect control and ±100 the full control effect
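Preincubate 20nM GCN5L2 with compound 15 min, RT → add 50uM ThioGlo1 + 75uM H3(1-25) + 70uM acetyl-CoA → read fluorescence 0 and 20 min. Primary qHTS; fluorescent artifacts likely.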
PLK1 PBD block – blocks phosphopeptide binding to human PLK1 polo-box domain | Plk1 PBD binding of FITC phosphopeptide, fluorescence polarization | Potency, µM, for the others: max response, negative = inhibition, most hits filed as inhibitors | 360,000 tested, 2.8% active | AID 720504; further: potency means the concentration at half of the fitted maximal effect; series mostly up to about 57 µM; on the % scale 0 is the no-effect control and ±100 the full control effect; nearly all actives have a fitted effect of over 65% in size
Target sequence (P53350 whole entry, looked up, the tested form may be a part): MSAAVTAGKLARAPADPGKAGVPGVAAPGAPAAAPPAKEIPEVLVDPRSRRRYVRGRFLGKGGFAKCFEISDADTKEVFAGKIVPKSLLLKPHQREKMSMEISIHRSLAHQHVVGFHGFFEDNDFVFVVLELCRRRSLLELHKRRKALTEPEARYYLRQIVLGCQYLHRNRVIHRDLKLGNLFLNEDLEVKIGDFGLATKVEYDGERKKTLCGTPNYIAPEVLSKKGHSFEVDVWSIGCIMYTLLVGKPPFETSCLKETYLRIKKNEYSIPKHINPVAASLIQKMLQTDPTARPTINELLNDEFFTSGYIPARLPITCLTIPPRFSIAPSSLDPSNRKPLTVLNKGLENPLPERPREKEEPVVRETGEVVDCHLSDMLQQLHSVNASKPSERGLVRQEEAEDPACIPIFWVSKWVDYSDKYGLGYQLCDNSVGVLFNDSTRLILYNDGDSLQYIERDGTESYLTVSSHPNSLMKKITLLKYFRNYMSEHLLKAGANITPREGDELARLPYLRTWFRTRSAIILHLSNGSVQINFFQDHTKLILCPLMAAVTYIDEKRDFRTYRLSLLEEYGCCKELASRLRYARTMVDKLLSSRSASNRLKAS
VDR inh – blocks the human vitamin D receptor. Potency, µM, for the others: max response, negative = inhibition, hits mostly inhibitors. 400,000 tested, 0.93% active. VDR-SRC2-3 peptide fluorescence polarization, 2 h; further: potency means the concentration at half of the fitted maximal effect; on the % scale 0 is the no-effect control and ±100 the full control effect
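Two reagent solutions held at 4 deg C in the dark were dispensed, compounds pinned at 23 nl, and the mixture incubated 2 h at room temperature. Read-out: fluorescence polarization of VDR–SRC2-3 peptide binding.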
PI5P4K alpha inh – PI5P4K alpha (human) kinase inhibition | PI5P4Kalpha enzyme, ADP-Glo luminescence, 60 min; active compounds read low | AID 652105 | max response, % | 330,000 tested, 1.2% active; active means max response of -50% or lower; inconclusive means between -30% and -50%; inactive means -30% or higher; further: value at the top dose of about 77 µM; on the % scale 0 is the no-effect control and ±100 the full control effect
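Single end-point luminescence (ADP-Glo) quantified ADP from PI5P4Kalpha turnover; ATP 5 microM final, 1 h at RT, 0.1% CHAPS and 0.28 mM EGTA in HEPES pH 7.4.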
* = called active by the depositor. Unless noted, the call rests on the fitted dose curve; in most records, active means well fitted curve in the direction sought with a large enough effect; inconclusive means small, poorly fitted or top-dose-only effect, or another doubt; inactive means no such curve, though single readings can be large; an effect the other way counts as inactive or inconclusive.

What do the screens show for `Cc1oc2ncn(C)c(=O)c2c1C(=O)NCCCN(Cc1ccccc1)C(C)C`?
KAT2A inh: -7%; VDR inh: 19%

Results for Cc1ccc(NC(=O)CCc2nc(-c3ccccc3F)no2)c(C)c1 ?
KAT2A inh: -2%; VDR inh: 26%

How did Oc1ccc(/C=C/c2ccc3ccccc3n2)cc1 do in these assays?
Rango dissoc inh: 18µM*; Rango-impB inh: inconclusive; KAT2A inh: -12%; PLK1 PBD block: 4%; VDR inh: -9%; PI5P4K alpha inh: -23

How did N=C1/C(=C\c2ccc(-c3cccc(Cl)c3)o2)C(=O)N=C2SC=C(c3ccccc3)N12 do in these assays?
Rango dissoc inh: inconclusive; Rango-impB inh: inconclusive; KAT2A inh: inconclusive; PLK1 PBD block: -21%; VDR inh: inconclusive; PI5P4K alpha inh: -55*

What do the screens show for `Cc1ccc(-n2nnnc2C(Cl)c2nnnn2-c2ccc(C)cc2)cc1`?
Rango dissoc inh: 11%; Rango-impB inh: 0%; KAT2A inh: -6%; PLK1 PBD block: inconclusive; VDR inh: 25µM*; PI5P4K alpha inh: 1

How did Cn1nc(-c2ccccc2)c(CO)c1Oc1ccc(F)cc1 do in these assays?
Rango dissoc inh: 2%; Rango-impB inh: 1%; KAT2A inh: 0%; PLK1 PBD block: 11µM*; VDR inh: inconclusive; PI5P4K alpha inh: inconclusive

What do the screens show for `CC1(C)CC2CN(C(=O)Cc3ccccc3)C(C)(C2)C1` (stereo unspecified)?
Rango dissoc inh: 0%; Rango-impB inh: 1%; KAT2A inh: -8%; PLK1 PBD block: 21µM*; VDR inh: -10%; PI5P4K alpha inh: -12

What do the screens show for `CCNC(=O)NC(=O)CSc1ccccc1F`?
Rango dissoc inh: -3%; Rango-impB inh: 0%; KAT2A inh: -2%; PLK1 PBD block: inconclusive; VDR inh: -15%; PI5P4K alpha inh: 4

How did CCN1CCN(C(c2cccc(OC)c2OC)c2nnnn2Cc2ccco2)CC1 (stereo unspecified) do in these assays?
Rango dissoc inh: -4%; Rango-impB inh: -4%; KAT2A inh: -4%; PLK1 PBD block: 27µM*; VDR inh: -6%; PI5P4K alpha inh: -26

How did CN(C)/C=N/c1nc2nccc(-c3ccccc3)n2n1 do in these assays?
Rango dissoc inh: 40%; Rango-impB inh: -1%; KAT2A inh: inconclusive; PLK1 PBD block: 27µM*; VDR inh: -13%; PI5P4K alpha inh: -12

Results for CCc1ccc(C2c3c(-c4cc(C)ccc4O)n[nH]c3C(=O)N2CCO)cc1 (stereo unspecified) ?
KAT2A inh: -7%; VDR inh: 8%

What do the screens show for `COc1ccc(C(=O)n2cnc(N)n2)cc1`?
Rango dissoc inh: 13%; Rango-impB inh: 2%; KAT2A inh: 2.2µM*; PLK1 PBD block: inconclusive; VDR inh: -10%; PI5P4K alpha inh: -14

Results for COc1ccc(CCNC(=O)CSc2ccsc2[N+](=O)[O-])cc1OC ?
Rango dissoc inh: 2%; Rango-impB inh: 2%; KAT2A inh: -5%; PLK1 PBD block: -11%; VDR inh: -16%; PI5P4K alpha inh: -19

How did CCCC(=O)Nc1ccc(NC(=O)c2ccccn2)cn1 do in these assays?
Rango dissoc inh: -9%; Rango-impB inh: 0%; KAT2A inh: -3%; PLK1 PBD block: -10%; VDR inh: 21%; PI5P4K alpha inh: 7

How did CCOc1ccccc1NC(=O)N(Cc1ccc(F)cc1)C1CCN(CC)CC1 do in these assays?
KAT2A inh: -6%; VDR inh: 14%

How did Nc1ccc(O)c(-c2nc3ccccc3s2)c1 do in these assays?
Rango dissoc inh: 10µM*; Rango-impB inh: inconclusive; KAT2A inh: -10%; PLK1 PBD block: -29%; VDR inh: -19%; PI5P4K alpha inh: inconclusive

What do the screens show for `COCCOC(=O)/C(C#N)=C/c1cn(Cc2ccccc2)nc1-c1cccnc1`?
Rango dissoc inh: -1%; Rango-impB inh: 2%; KAT2A inh: -6%; PLK1 PBD block: 27µM*; VDR inh: inconclusive; PI5P4K alpha inh: -10

What do the screens show for `COc1ccc(NC(=O)c2cc([N+](=O)[O-])ccc2NC(=O)CNCc2ccccn2)c(OC)c1`?
Rango dissoc inh: 8%; Rango-impB inh: -2%; KAT2A inh: -10%; PLK1 PBD block: inconclusive; VDR inh: 32µM*; PI5P4K alpha inh: -12

Results for CCC1C(C#N)=C(SCC(N)=O)NC2=C1C(=O)CC(C)(C)C2 (stereo unspecified) ?
Rango dissoc inh: -22%; Rango-impB inh: inconclusive; KAT2A inh: 1%; PLK1 PBD block: 27µM*; VDR inh: -10%; PI5P4K alpha inh: -10

Results for CCOc1cc2[nH]c(=O)n(CCCCC(=O)N3CCN(c4ccc(OC)cc4)CC3)c(=O)c2cc1OCC ?
KAT2A inh: -1%; VDR inh: 17%

Results for O=C(/C=C/c1cccc2ccccc12)c1ccncc1 ?
Rango dissoc inh: 1%; Rango-impB inh: -2%; KAT2A inh: -5%; PLK1 PBD block: inconclusive; VDR inh: 14µM*; PI5P4K alpha inh: 4

What do the screens show for `Clc1cc(Cl)c(OCC#CI)cc1Cl`?
KAT2A inh: 14µM*; VDR inh: 2.8µM*

Results for COc1cc(NC(=O)C2CCN(S(=O)(=O)c3ccc4c(c3)oc(=O)n4C)CC2)cc(OC)c1 ?
KAT2A inh: 2%; VDR inh: 0%

Results for COc1cc(/C=N/NC(=O)c2cc(O)cc(O)c2)ccc1OC(=O)c1ccccc1 ?
Rango dissoc inh: -10%; Rango-impB inh: -3%; KAT2A inh: -4%; PLK1 PBD block: inconclusive; VDR inh: -9%; PI5P4K alpha inh: -92*

What do the screens show for `O=C(C1CC=CCC1)N1CCCCCC1` (stereo unspecified)?
PLK1 PBD block: -10%; PI5P4K alpha inh: -2

Results for O=C(O)c1ccc(N2C(=O)/C(=C/C=C/c3ccccc3)SC2=S)cc1 ?
Rango dissoc inh: -11%; Rango-impB inh: 0%; KAT2A inh: -2%; PLK1 PBD block: 27µM*; VDR inh: -10%; PI5P4K alpha inh: -26
